Measurements: the antibiotic and cytotoxicity screens of Wong et al. (2023)
In all, about 39,000 compounds went through this assay and about 500 (1.3%) were called active. The entries come from a sample that favours actives as a whole.

System: S. aureus RN4220
Assay: growth inhibition call (relative growth <= 0.2)
Conditions: 50 µM

| Compound | growth inhibition call |
| --- | --- |
| NCC[C@H](O)C(=O)N[C@@H]1C[C@H](N)[C@@H](O[C@H]2O[C@H](CN)[C@@H](O)[C@H](O)[C@H]2O)[C@H](O)[C@H]1O[C@H]1O[C@H](CO)[C@@H](O)[C@H](N)[C@H]1O | active |
| O=C(C[C@@H]1CC[C@@H]2[C@H](COC[C@H](O)CN2C(=O)Nc2cc(Cl)cc(Cl)c2)O1)N1CCOCC1 | active |
| COCC(=O)Nc1ccc2c(c1)C(=O)N(C)[C@@H]1CC[C@@H](CC(=O)N3CCc4ccccc4C3)O[C@H]1CO2 | inactive |
| Cc1ccc(S(=O)(=O)Nc2ccc3c(c2)C(=O)N([C@H](C)CO)C[C@@H](C)[C@H](CN(C)Cc2ccc(C(F)(F)F)cc2)O3)cc1 | inactive |
| COC(=O)c1nc[nH]c1C(=O)OC | inactive |
| Cc1noc(C)c1S(=O)(=O)Nc1ccc2c(c1)C(=O)N([C@@H](C)CO)C[C@H](C)[C@@H](CN(C)Cc1ccc3c(c1)OCO3)O2 | inactive |
| O=C(O)c1ccnc(N2CC(O)(c3ccc(OCc4c(-c5c(Cl)cccc5Cl)noc4C4CC4)cc3Cl)C2)c1 | inactive |
| O=C(C[C@@H]1CC[C@@H]2[C@H](COC[C@@H](O)CN2C(=O)c2ccccc2F)O1)N1CCN(c2ccccc2)CC1 | inactive |
| C[C@H](CO)N1C[C@H](C)[C@H](CN(C)S(=O)(=O)c2cn(C)cn2)Oc2ccc(NC(=O)Cc3cn(C)c4ccccc34)cc2C1=O | inactive |
| CO[C@H](CN(C)C(=O)Nc1ccc(C(F)(F)F)cc1)[C@@H](C)CN(Cc1ccccc1Cl)[C@@H](C)CO | inactive |
| CCNC(=O)C[C@H]1C=C[C@H](NC(=O)C2CC2)[C@H](CO)O1 | inactive |
| C[C@@H]1CN([C@H](C)CO)C(=O)CCCn2nncc2CO[C@H]1CN(C)C(=O)Nc1cccc(C(F)(F)F)c1 | active |
| Cc1noc(C)c1S(=O)(=O)Nc1ccc2c(c1)C(=O)N([C@H](C)CO)C[C@H](C)[C@@H](CN(C)Cc1ccncc1)O2 | inactive |
| CC(=O)OCC1=C(C(=O)[O-])N2C(=O)C(NC(=O)CSc3ccncc3)C2SC1.[Na+] (stereo unspecified) | active |
| Cn1c(=O)c2c(ncn2C[C@@H](O)CNc2ccc(Br)cc2)n(C)c1=O | inactive |
| CCOc1ccc2ccccc2c1C(=O)NC1C(=O)N2C1SC(C)(C)C2C(=O)[O-].[Na+] (stereo unspecified) | active |
| O=C(c1cccnc1)N1C[C@H]2[C@@H](c3ccccc31)[C@H](CO)N2C(=O)CN1CCOCC1 | inactive |
| C[C@@H]1CN([C@@H](C)CO)C(=O)c2cccc(NC(=O)C3CC3)c2O[C@@H]1CN(C)C(=O)NC1CCCCC1 | inactive |
| CCC1OC(=O)C(C)C(OC2CC(C)(OC)C(O)C(C)O2)C(C)C(OC2OC(C)CC(N(C)C)C2O)C(C)(O)CC(C)C(=NOCOCCOC)C(C)C(O)C1(C)O (stereo unspecified) | active |
| O=C(CCCN1CCC(O)(c2ccc(Cl)cc2)CC1)c1ccc(F)cc1 | inactive |
| CC1(C)[C@@H](OC(=O)CCC(=O)O)CC[C@]2(C)[C@H]3C(=O)C=C4[C@@H]5C[C@@](C)(C(=O)O)CC[C@]5(C)CC[C@@]4(C)[C@]3(C)CC[C@@H]12 | inactive |
| COc1ccc(NC(=O)Nc2cccc3c2O[C@H](CN(C)C(=O)Nc2ccc(C(F)(F)F)cc2)[C@@H](C)CN([C@@H](C)CO)C3=O)cc1 | inactive |

| Compound | growth inhibition call |
| --- | --- |
| CON=C(C(=O)NC1C(=O)N2C(C(=O)O)=C(C[N+]3(C)CCCC3)CSC12)c1csc(N)n1.[Cl-] (stereo unspecified) | active |
| C[C@@H]1O[C@@H](O[C@@H]2[C@@H](O)[C@H](OCCc3ccc(O)c(O)c3)O[C@H](COC(=O)/C=C/c3ccc(O)c(O)c3)[C@H]2O)[C@H](O)[C@H](O)[C@H]1O | inactive |
| CO[C@H](CN(C)C(=O)Nc1ccc(C(F)(F)F)cc1)[C@@H](C)CN(Cc1ccccc1Cl)[C@H](C)CO | inactive |
| C[C@H](CO)N1C[C@H](C)[C@H](CN(C)C(=O)Nc2ccccc2)OCCCC[C@H](C)Oc2ccc(NS(=O)(=O)c3ccc(F)cc3)cc2C1=O | inactive |
| COc1ccc(CC(=O)c2ccc(O)cc2O)cc1 | inactive |
| Cc1cnccc1CN1C[C@H](C(=O)O)CC1=O | inactive |
| Cc1c(N)nc([C@H](CC(N)=O)NC[C@H](N)C(N)=O)nc1C(=O)N[C@H](C(=O)N[C@H](C)[C@@H](O)[C@H](C)C(=O)N[C@H](C(=O)NCCc1nc(-c2nc(C(=O)NCCCNCCCCN)cs2)cs1)[C@@H](C)O)[C@@H](O[C@@H]1O[C@@H](CO)[C@@H](O)[C@H](O)[C@@H]1O[C@@H]1O[C@H](CO)[C@@H](O)[C@H](OC(N)=O)[C@@H]1O)c1c[nH]cn1 | active |
| C[C@H]1CN([C@@H](C)CO)C(=O)c2cc(NC(=O)Cn3cnnn3)ccc2O[C@H]1CN(C)Cc1ccc(Cl)c(Cl)c1 | inactive |
| C[C@H]1CN([C@@H](C)CO)C(=O)CCCn2cc(nn2)CO[C@@H]1CN(C)C(=O)Nc1cccc(C(F)(F)F)c1 | inactive |
| Cc1cc(=O)n2nc(C(=O)O)nc2[nH]1 | inactive |
| C[C@@H]1CN([C@H](C)CO)C(=O)c2cc(NC(=O)CCN3CCOCC3)ccc2O[C@H]1CN(C)C(=O)Nc1ccc2c(c1)OCO2 | inactive |
| CCCN(C)C[C@H]1OCCCC[C@@H](C)Oc2ccc(NS(=O)(=O)c3ccc(Cl)cc3)cc2C(=O)N([C@H](C)CO)C[C@@H]1C | inactive |
| C[C@@H]1CCCCO[C@H](CN(C)C(=O)NC2CCCCC2)[C@H](C)CN([C@@H](C)CO)C(=O)c2cc(NS(=O)(=O)c3ccc(F)cc3)ccc2O1 | inactive |
| Cc1noc(C)c1NC(=O)N(C)C[C@@H]1OCCCC[C@@H](C)Oc2ccc(NC(=O)CCC(F)(F)F)cc2C(=O)N([C@H](C)CO)C[C@@H]1C | inactive |
| Cc1nn(C)c2c1[C@@H](c1ccc(C(F)(F)F)cc1)C(C#N)C(=N)O2 (stereo partly specified) | inactive |
| CN[C@H]1CC[C@@H](c2ccc(Cl)c(Cl)c2)c2ccccc21 | inactive |
| CN(Cc1ccccc1)C(=O)[C@H](Cc1ccc2ccccc2c1)NC(=O)[C@@H]1CCCN1C(=O)Nc1ccccc1[N+](=O)[O-] | inactive |
| COc1ccccc1C#Cc1cnc2c(c1)C(=O)N([C@@H](C)CO)C[C@H](C)[C@@H](CN(C)S(=O)(=O)c1cn(C)cn1)O2 | inactive |
| CC(C)c1ccccc1Cc1cc(C(=O)Nc2ccc(S(=O)(=O)c3ccccc3C(C)(C)C)cc2)c(O)c(O)c1O | inactive |
| CCCN(C)C[C@@H]1OCCCC[C@@H](C)Oc2ccc(NC(=O)Nc3ccc(C(F)(F)F)cc3)cc2C(=O)N([C@H](C)CO)C[C@@H]1C | inactive |
| CN(C)C1C(O)=C(C(N)=O)C(=O)C2(O)C(O)=C3C(=O)c4c(O)ccc(Cl)c4C(C)(O)C3CC12.Cl (stereo unspecified) | inactive |
| C[C@H]1CN([C@@H](C)CO)C(=O)c2cccc(NC(=O)Nc3ccc(C(F)(F)F)cc3)c2O[C@@H]1CN(C)C(=O)Nc1ccc(C(F)(F)F)cc1 | inactive |

| Compound | growth inhibition call |
| --- | --- |
| C[C@@H]1CN([C@H](C)CO)C(=O)Cc2cc(NS(=O)(=O)c3ccc(Cl)cc3)ccc2O[C@@H]1CN(C)S(C)(=O)=O | inactive |
| CC1=C(C(=O)O)N2C(=O)C(NC(=O)C(N)C3=CCC=CC3)C2SC1 (stereo unspecified) | inactive |
| C=CCOC(=O)[C@@H]1[C@H]2C(=O)O[C@H](c3ccccc3)[C@H](c3ccccc3)N2[C@H](c2ccc(OCCOC(=O)[C@@H]3C[C@@H]4C(=O)N[C@@H](Cc5ccccc5)C(=O)N4[C@@H]3c3ccc(O)cc3)cc2)[C@@]12C(=O)Nc1ccccc12 | inactive |
| CC(C)NC(=O)N(C)C[C@@H]1Oc2ccc(NC(=O)CCN3CCOCC3)cc2C(=O)N([C@H](C)CO)C[C@@H]1C | inactive |
| CO[C@H](CN(C)C(=O)C1CCOCC1)[C@H](C)CN(C(=O)Nc1ccc(C(F)(F)F)cc1)[C@H](C)CO | active |
| C[C@@H]1CN([C@H](C)CO)C(=O)c2cc(NC(=O)Nc3ccc(F)cc3)ccc2O[C@@H](C)CCCCO[C@H]1CN(C)Cc1ccccc1 | inactive |
| O=C(C[C@H]1CC[C@@H](NC(=O)CN2CCOCC2)[C@H](CO)O1)NCCc1ccccc1 | inactive |
| C[C@@H]1CN([C@H](C)CO)C(=O)c2cccc(NC(=O)c3ccc(-c4nccs4)cc3)c2O[C@@H]1CN(C)C(=O)Nc1ccc2c(c1)OCO2 | inactive |
| CC(C)NC(=O)Nc1ccc2c(c1)C(=O)N([C@@H](C)CO)C[C@H](C)[C@@H](CN(C)Cc1ccccc1)OCCCC[C@H](C)O2 | inactive |
| CC(C)(C)NCCCCOc1ccc(Cl)cc1C(C)(C)C | inactive |
| CCCC1CC(C(=O)NC(C(C)O)C2OC(SC)C(O)C(O)C2O)N(C)C1.Cl (stereo unspecified) | active |
| O=C(C[C@H]1CC[C@@H]2[C@H](COC[C@H](O)CN2C(=O)Nc2ccc(Cl)cc2)O1)NCCc1ccncc1 | inactive |
| CNC(=O)c1cccc(NC(=S)NC)c1 | inactive |
| COc1ccc(CN(C)C[C@@H]2Oc3ccc(NC(=O)Nc4ccc(C(F)(F)F)cc4)cc3C(=O)N([C@H](C)CO)C[C@@H]2C)cc1 | active |
| O=C(C[C@@H]1CC[C@@H]2[C@H](COC[C@@H](O)CN2C(=O)Nc2ccc(Cl)c(Cl)c2)O1)NCc1ccncc1 | active |
| O=C(O)[C@@H]1CCCCN1 | inactive |
| Cc1ccc2c(c1)c1nc3ccccc3nc1n2Cc1ccccc1 | inactive |
| CNC[C@@H]1Oc2ccc(NS(=O)(=O)c3cn(C)cn3)cc2C(=O)N([C@@H](C)CO)C[C@@H]1C | inactive |
| CC[C@H]1OC(=O)[C@H](C)[C@@H](O[C@H]2C[C@@](C)(OC)[C@@H](O)[C@H](C)O2)[C@H](C)[C@@H](O[C@@H]2O[C@H](C)C[C@H](N(C)C)[C@H]2O)[C@](C)(OC)C[C@@H](C)C(=O)[C@H](C)[C@@H](O)[C@]1(C)O | active |
| C[C@H](CO)N1C[C@H](C)[C@H](CN(C)C(=O)Nc2ccc(C(F)(F)F)cc2)OCc2cnnn2CCCC1=O | inactive |
| C[C@@H]1CN([C@H](C)CO)C(=O)Cc2cc(NC(=O)Cc3cn(C)c4ccccc34)ccc2O[C@H]1CN(C)C | inactive |
| C[C@@H]1CCCCO[C@H](CN(C)S(=O)(=O)c2cn(C)cn2)[C@H](C)CN([C@H](C)CO)C(=O)c2cc(NS(=O)(=O)c3ccccc3)ccc2O1 | inactive |
